In PubChem BioAssay (NCATS) one finds Potency and activity change, negative = inhibition data, which are given here for 42 compounds.

A short description of experiment [1]: A High-Content qHTS Against Drug Library for the Identification of Small Molecules that Inhibit DYT1 Early Onset Primary Dystonia-Associated Cell Pathology (AID 1645839; calls by dose curve). The essentials: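 Cells were seeded and left for 24 h, then dosed with compound alongside tetracycline induction of mutant EGFP-TorsinA. They were incubated for 48 h, fixed in 4% paraformaldehyde, permeabilized and imaged for mislocalization (%pathology) and cell count.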
Background: Quantitative high-throughput screening tests each substance at several concentrations.

For experiment [2], the target named is Cytochrome P450 2D6 (Homo sapiens) (UniProt P10635). The experiment is described as follows: Cytochrome P450 family 2 subfamily D member 6 (CYP2D6) small molecule antagonists: luciferase biochemical (cell-free) qHTS assay (AID 1645840; active = well fitted curve in the direction sought with a large enough effect in the repeat runs; an effect the other way counts as inactive or inconclusive; note: % is set by controls: 0 for no effect and ±100 for the full control effect; nearly all actives have a fitted effect of over 55% in size). The procedure, abridged:
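P450-Glo CYP2D6 system: proluciferin substrate converted by enzyme to luciferin, read by luminescence proportional to activity. Enzyme-substrate mix with compound 10 min at room temperature, then NADPH regeneration 1 h before detection reagent.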

Experiment [3] can be described thus: Primary qHTS for small molecule stabilizers of the endoplasmic reticulum resident proteome: Secreted ER Calcium Modulated Protein (SERCaMP) assay (AID 1508630). Note: % is set by controls: 0 for no effect and ±100 for the full control effect. The procedure, abridged: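 The SH-SY5Y reporter protocol was run at 3 concentrations up to 38.3 uM (primary) or 11 concentrations (follow-up): 16 h compound, 100 nM thapsigargin for 4 h, then extracellular luciferase luminescence.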

A short description of experiment [4]: Cytotoxicity counterscreen for inhibitors of SARS-CoV-2 cell entry (AID 1645845; calls by dose curve; note: nearly all actives have a fitted effect of over 50% in size). The procedure, abridged:
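Counterscreen run in the same HEK293-ACE2 line as the pseudotyped-particle entry assay, without particles. Viability after 48 h at 37 C was read as ATP luminescence, scaled between cell-containing and cell-free wells.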
Background: A counterscreen serves to expose hits that act by an unwanted route or on another target.

The nature of experiment [5]: Primary qHTS to identify inhibitors of SARS-CoV-2 cell entry (AID 1645846; calls by dose curve; note: nearly all actives have a fitted effect of over 45% in size). The note with it: activity change, negative = inhibition: at 57.1 µM (top of the series) unless noted. The procedure, abridged:
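Using luciferase-reporting pseudoviruses carrying Wuhan-Hu-1 spike, the screen tracks entry into stably ACE2-expressing cells over 48 hr. Activity is expressed relative to spike particles versus particles lacking any fusion protein.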

Another experiment concerns the target Papain (Carica papaya) (UniProt P00784). The experiment is described as follows: Primary qHTS assay for inhibitors of the protease papain (AID 1645873).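 Note: papain turnover of Z-FR-AMC read as the AMC fluorescence gain over 10 min; % is set by controls: 0 for no effect and ±100 for the full control effect.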
The target of experiment [6] is Cytochrome P450 2C9 (Homo sapiens) (UniProt P11712). The experiment is described as follows: Cytochrome P450 family 2 subfamily C member 9 (CYP2C9) small molecule antagonists: luciferase biochemical (cell-free) qHTS assay (AID 1645842; active = well fitted curve in the direction sought with a large enough effect in the repeat runs; an effect the other way counts as inactive or inconclusive; note: nearly all actives have a fitted effect of over 55% in size; note: potency is the fitted concentration of half-maximal effect; for activity change, negative = inhibition: % is set by controls: 0 for no effect and ±100 for the full control effect). The procedure, abridged:
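P450-Glo CYP2C9 system: proluciferin substrate with enzyme in mix containing 0.4% BSA, 10 min at room temperature, then NADPH regeneration solution added and incubated 1 h at 37C. Detection reagent stopped reaction; luminescence read after 20 min as RLU.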

The target of experiment [7] is Cytochrome P450 3A4 (Homo sapiens) (UniProt P08684). Nature of the experiment: Cytochrome P450 family 3 subfamily A member 4 (CYP3A4) small molecule antagonists: luciferase qHTS assay (AID 1645841; active = well fitted curve in the direction sought with a large enough effect in the repeat runs; an effect the other way counts as inactive or inconclusive; note: nearly all actives have a fitted effect of over 45% in size). The essentials:
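P450-Glo CYP3A4 enzyme with proluciferin substrate preincubated 10 min with compound at room temperature, then NADPH regeneration 1 h. Luciferin detection reagent added for 20 min; luminescence recorded. Ketoconazole positive control.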

Results filed as inconclusive are left out. Active and inactive are the calls of the source. Unless noted, calls come from the whole dose curve; as a rule, active = well fitted curve in the direction sought with a large enough effect; inconclusive = small, poorly fitted or top-dose-only effect, or another doubt; inactive = no such curve, though single readings can be large; an effect the other way counts as inactive or inconclusive.

Chain of Cytochrome P450 2C9 (Homo sapiens) (P11712 whole entry, looked up): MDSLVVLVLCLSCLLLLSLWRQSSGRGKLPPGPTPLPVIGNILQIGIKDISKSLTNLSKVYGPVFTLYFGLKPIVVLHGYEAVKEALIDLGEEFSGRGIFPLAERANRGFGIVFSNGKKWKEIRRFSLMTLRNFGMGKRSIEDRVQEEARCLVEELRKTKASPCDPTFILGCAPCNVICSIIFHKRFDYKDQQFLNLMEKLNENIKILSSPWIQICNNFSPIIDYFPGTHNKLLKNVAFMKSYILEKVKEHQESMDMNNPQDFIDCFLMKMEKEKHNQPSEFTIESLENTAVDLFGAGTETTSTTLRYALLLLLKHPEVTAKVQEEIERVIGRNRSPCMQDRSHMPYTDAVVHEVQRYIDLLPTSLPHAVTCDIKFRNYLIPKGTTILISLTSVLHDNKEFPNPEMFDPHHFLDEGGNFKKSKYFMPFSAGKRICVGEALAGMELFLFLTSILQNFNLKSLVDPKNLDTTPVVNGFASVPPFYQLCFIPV
Chain of Cytochrome P450 2D6 (Homo sapiens) (P10635 whole entry, looked up): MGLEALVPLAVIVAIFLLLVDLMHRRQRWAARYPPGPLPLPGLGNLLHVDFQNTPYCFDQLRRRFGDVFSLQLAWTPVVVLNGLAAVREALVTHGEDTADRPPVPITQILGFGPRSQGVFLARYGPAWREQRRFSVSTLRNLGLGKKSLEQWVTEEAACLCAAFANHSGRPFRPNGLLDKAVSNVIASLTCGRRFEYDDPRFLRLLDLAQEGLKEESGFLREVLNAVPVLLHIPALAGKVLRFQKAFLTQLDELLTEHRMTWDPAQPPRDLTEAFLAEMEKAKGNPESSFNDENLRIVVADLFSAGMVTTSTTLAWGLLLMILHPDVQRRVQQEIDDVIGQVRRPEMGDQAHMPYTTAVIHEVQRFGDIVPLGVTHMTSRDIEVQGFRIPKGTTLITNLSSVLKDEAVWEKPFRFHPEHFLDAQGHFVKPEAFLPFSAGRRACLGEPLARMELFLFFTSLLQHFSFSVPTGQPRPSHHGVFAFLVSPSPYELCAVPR
Chain of Papain (Carica papaya) (P00784 whole entry, looked up): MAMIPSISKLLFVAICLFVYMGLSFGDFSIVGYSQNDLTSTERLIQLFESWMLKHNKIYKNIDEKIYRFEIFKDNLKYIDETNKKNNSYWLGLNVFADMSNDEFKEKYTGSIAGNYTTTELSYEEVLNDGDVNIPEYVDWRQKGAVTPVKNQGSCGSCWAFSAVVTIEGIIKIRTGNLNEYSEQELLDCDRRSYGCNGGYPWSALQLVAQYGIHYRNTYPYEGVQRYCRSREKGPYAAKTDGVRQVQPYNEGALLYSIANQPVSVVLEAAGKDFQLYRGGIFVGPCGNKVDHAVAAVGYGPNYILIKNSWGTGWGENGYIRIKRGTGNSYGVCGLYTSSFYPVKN
Chain of Cytochrome P450 3A4 (Homo sapiens) (P08684 whole entry, looked up): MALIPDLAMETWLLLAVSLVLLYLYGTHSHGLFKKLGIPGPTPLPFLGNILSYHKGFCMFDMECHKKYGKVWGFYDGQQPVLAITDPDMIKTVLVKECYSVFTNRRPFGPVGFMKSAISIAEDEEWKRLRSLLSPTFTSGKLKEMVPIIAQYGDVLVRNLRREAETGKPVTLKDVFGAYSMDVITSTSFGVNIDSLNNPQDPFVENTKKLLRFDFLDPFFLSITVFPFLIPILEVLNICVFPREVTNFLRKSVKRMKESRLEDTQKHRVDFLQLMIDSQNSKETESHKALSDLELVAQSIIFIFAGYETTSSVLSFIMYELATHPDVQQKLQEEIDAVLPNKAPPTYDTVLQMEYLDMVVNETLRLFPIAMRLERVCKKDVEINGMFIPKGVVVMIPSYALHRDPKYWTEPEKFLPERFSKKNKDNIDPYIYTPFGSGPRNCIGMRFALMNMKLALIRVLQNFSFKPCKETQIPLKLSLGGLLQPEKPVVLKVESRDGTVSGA

For the compound `CCCCC(CC)COC(=O)c1ccccc1C(=O)OCC(CC)CCCC` (stereo not given), the Potency result in experiment [1] and in experiment [2] was “inactive” each time.
Consider `O=S(=O)(F)Cc1ccccc1`, for which the Potency result in experiment [3] and in experiment [4] was “inactive” in each case. In addition, in experiment [5], the activity change, negative = inhibition was -1.91%.
Turning to `CN[C@@H]1C[C@@H](c2ccc(Cl)c(Cl)c2)c2ccccc21`, the Potency entry (in experiment [3]; with Papain (Carica papaya)) was “inactive” in each case.
For `CCN1C[C@]2(OC(=O)c3ccccc3NC(C)=O)CC[C@H](OC)[C@@]34[C@H]5CC6[C@@H](OC)C[C@](O)(C(C[C@@H]23)[C@@H]14)[C@@]5(O)[C@@H]6OC`, the Potency entry in experiment [3] is “inactive”. Further, the activity change, negative = inhibition in experiment [5] was 1.38%.
`NC(N)=NOCCC(N)C(=O)O` (stereo not given): the Potency result (in experiment [3]; with Papain (Carica papaya)) was “inactive” each time.
For the compound `O=C1CCCN1CC#CCN1CCCC1`, the Potency entry (in experiment [3]; in the experiment with Papain (Carica papaya)) was “inactive” in each case.
As for `COc1cc(C(O)CN)ccc1O` (stereo not given), the Potency entry (in experiment [3]; with Papain (Carica papaya)) was “inactive” throughout.
For the compound `O=C(N[C@H]1CN2CCC1CC2)c1ccc(Cl)cc1`, the Potency result (in experiment [3]; in experiment [4]; in the experiment with Papain (Carica papaya)) was “inactive” in each case. Moreover, the activity change, negative = inhibition in experiment [5] is 4.38%.
On to `CCCN(CCC)[C@@H]1CCc2ccc(O)cc2C1`, for which the Potency entry (in experiment [3]; with Papain (Carica papaya)) was “inactive” throughout.
Take `NC(=NCCC[C@H](N)C(=O)O)N[N+](=O)[O-]`: the Potency result (in experiment [3]; in the experiment with Papain (Carica papaya)) was “inactive” each time.
On to `COCCOCCO`, for which the Potency result in experiment [1], in experiment [2] and in experiment [6] was “inactive” throughout.
With `c1ccc(CCCN2CCN(CCOC(c3ccccc3)c3ccccc3)CC2)cc1`, the Potency entry (in experiment [3]; with Papain (Carica papaya)) was “inactive” in each case.
In the case of `CCCN(CCC)C1CCc2ccc(O)cc2C1` (stereo not given), the Potency result (in experiment [3]; with Papain (Carica papaya)) was “inactive” throughout.
Regarding `OCCCBr`, the Potency entry in experiment [1] and in experiment [2] was “inactive” throughout.
On to `CC(C)[C@H]1C(=O)N[C@H](CO)Cc2c[nH]c3cccc(c23)N1C`, for which the Potency result in experiment [3] and in experiment [5] was “inactive” each time.
Turning to `CCOC(=O)c1c(C(C#N)=CN)c2ccc(Cl)c(Cl)c2n1C`, the Potency entry in experiment [3] and in experiment [4] was “inactive” in each case. The activity change, negative = inhibition in experiment [5] is -10.2%.
For the compound `Oc1ccc2c3c1O[C@H]1c4[nH]c5c(c4C[C@@]4(O)[C@@H](C2)N(CC2CC2)CC[C@]314)C[C@@]1(O)[C@H]2Cc3ccc(O)c4c3[C@@]1(CCN2CC1CC1)[C@H]5O4`, the Potency entry (in experiment [3]; with Papain (Carica papaya)) was “inactive” in each case.
Consider `O=C(O)[C@@H]1CCN1`, for which the Potency entry (in experiment [3]; in the experiment with Papain (Carica papaya)) was “inactive” in each case.
For `CC(C)[C@]12O[C@H]1[C@@H]1O[C@]13[C@]1(O[C@H]1C[C@H]1C4=C(CC[C@@]13C)C(=O)OC4)[C@@H]2O`, in experiment [3], the Potency entry was “inactive”. The activity change, negative = inhibition in experiment [5] is -93.7%.
`C[C@]12CCC3C(CC[C@H]4C[C@H](O)CC[C@]34C)C1CC[C@@H]2C(=O)CO` (stereo not given in full): the Potency result (in experiment [3]; with Papain (Carica papaya)) was “inactive” each time.
Consider `O=C(Cc1ccc(Cl)c(Cl)c1)N1CCCCC1CN1CCCC1` (stereo not given), for which the Potency entry (in experiment [3]; with Papain (Carica papaya)) was “inactive” each time.
Regarding `NC(CP(=O)(O)O)C(=O)O` (stereo not given), the Potency result (in experiment [3]; in the experiment with Papain (Carica papaya)) was “inactive” each time.
Regarding `O=C(Oc1ccc([N+](=O)[O-])cc1)N1CCC(C(O)(c2ccc3c(c2)OCO3)c2ccc3c(c2)OCO3)CC1`, the Potency entry in experiment [3] and in experiment [4] was “inactive” in each case. Moreover, the activity change, negative = inhibition in experiment [5] was -17.3%.
On to `Cc1ccccc1-n1c(Cn2cnc3c(N)ncnc32)nc2cccc(C)c2c1=O`, for which the Potency entry in experiment [3], in experiment [4] and in experiment [5] was “inactive” in each case.
Turning to `NCCc1c[nH]c2ccccc12`, the Potency result (in experiment [3]; with Papain (Carica papaya)) was “inactive” throughout.
As to `C[C@@H]1O[C@H](C[N+](C)(C)C)C[C@H]1O`, the Potency entry (in experiment [3]; in the experiment with Papain (Carica papaya)) was “inactive” each time.
Regarding `CCNC(=O)CC1N=C(c2ccc(Cl)cc2)c2cc(OC)ccc2-n2c(C)nnc21` (stereo not given), in experiment [3], the Potency result is “inactive”. The activity change, negative = inhibition in experiment [5] was -16.5%.
As to `Fc1cc(Br)ccc1CBr`, the Potency entry in experiment [1], in experiment [2] and in experiment [6] was “inactive” in each case.
Consider `O=C(O)CCCOc1ccc(Cl)cc1Cl`, for which the Potency entry in experiment [1] and in experiment [2] was “inactive” in each case.
Turning to `CCCC[N+]1(C)[C@H]2CC(OC(=O)[C@H](CO)c3ccccc3)C[C@H]1[C@H]1O[C@H]12` (stereo not given in full), the Potency entry in experiment [3] is “inactive”. Further, in experiment [5], the activity change, negative = inhibition was -13.1%.
As for `NC(CCP(=O)(O)O)C(=O)O` (stereo not given), the Potency entry (in experiment [3]; with Papain (Carica papaya)) was “inactive” throughout.
Consider `OCCC#Cc1nc(-c2ccc(F)cc2)c(-c2ccncc2)n1CCCc1ccccc1`, for which the Potency entry in experiment [4] is “inactive”.
For `Cc1c(C(=O)Nc2cccc(C(F)(F)F)c2)cc(-c2ccccc2)n1CCCN1CCOCC1`, the Potency in experiment [6] was 4.77 µM (active).
With `N#CC[C@H](C1CCCC1)n1cc(-c2ncnc3[nH]ccc23)cn1`, the Potency result in experiment [4] is “inactive”.
On the same count and under the same terms, the entry for `NC(=O)c1ccc(-c2nc(-c3ccc4c(c3)OCCO4)c(-c3ccccn3)[nH]2)cc1` is “inactive”.
Turning to `C[C@]12COC(=O)C[C@@H]1CC[C@@H]1[C@H]2CC[C@@]2(C)[C@H]1CC[C@]2(C)O`, the Potency entry in experiment [2] and in experiment [6] was “inactive” each time.
In the case of `O=[N+]([O-])c1ccc([As](=O)(O)O)cc1`, the Potency result in experiment [2], in experiment [7], in experiment [6] and in experiment [4] was “inactive” throughout. Besides, the activity change, negative = inhibition in experiment [5] was determined as 1.4%.
Take `CC(=O)N(C)c1cccc(-c2ccnc3c(C(=O)c4cccs4)cnn23)c1`: the Potency entry in experiment [2] and in experiment [6] was “inactive” each time.
Turning to `CC(C)(C)NC[C@H](O)c1ccc(O)cc1Cl`, the Potency result in experiment [1], in experiment [2] and in experiment [6] was “inactive” throughout.
With `O=C(O)c1ccccc1O`, the Potency result in experiment [2], in experiment [7] and in experiment [6] was “inactive” throughout.
As for `c1cc2ccc3cccc4ccc(c1)c2c34`, the Potency entry in experiment [1], in experiment [2] and in experiment [6] was “inactive” in each case.
Turning to `CS(=O)(=O)c1ccc(C(=O)C2C(=O)CCCC2=O)c([N+](=O)[O-])c1`, the Potency entry in experiment [1] and in experiment [2] was “inactive” in each case. The Potency in experiment [6] is 26.4 µM (active).
